Results from PubChem BioAssay (NCATS).
Where “and” joins values, the source holds several entries; their conditions need not be identical. Equal values may be shown once. Inconclusive results are not listed. Calls of active or inactive are those of the source. Unless noted, the call rests on the fitted dose curve; in most records, active means well fitted curve in the direction sought with a large enough effect; inconclusive means small, poorly fitted or top-dose-only effect, or another doubt; inactive means no such curve, though single readings can be large; an effect the other way counts as inactive or inconclusive.

Legend:
[1] = molecular target: Cellular tumor antigen p53 (Homo sapiens) (UniProt P04637); test: Primary qHTS for small molecule compounds that upregulate eGFP-tagged delta133p53alpha (in N-terminal) cells. (AID 2060322); conditions: NCI-H358 eGFP-delta133p53alpha fluorescence, 24 h; activation: active compounds read high; further: nearly all actives have a fitted effect of over 75% in size; further: potency means the concentration at half of the fitted maximal effect;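 on activation: series mostly up to about 56 µM; 0% = DMSO vehicle and 100% = reference activator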
Sequence of Cellular tumor antigen p53 (Homo sapiens) (P04637 whole entry, looked up): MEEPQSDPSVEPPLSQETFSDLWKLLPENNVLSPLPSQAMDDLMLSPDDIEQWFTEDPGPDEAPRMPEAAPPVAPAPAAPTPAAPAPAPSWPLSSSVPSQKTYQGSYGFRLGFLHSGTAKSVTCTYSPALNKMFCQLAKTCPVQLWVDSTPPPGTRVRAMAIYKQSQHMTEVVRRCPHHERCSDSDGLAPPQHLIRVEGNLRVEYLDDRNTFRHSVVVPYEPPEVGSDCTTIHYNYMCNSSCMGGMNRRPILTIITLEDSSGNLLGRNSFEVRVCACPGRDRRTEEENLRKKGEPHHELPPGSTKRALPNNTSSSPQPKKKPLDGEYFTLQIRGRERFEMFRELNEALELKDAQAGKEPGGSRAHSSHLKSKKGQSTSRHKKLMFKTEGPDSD
Outline: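 NCI-H358 cells pre-induced 24 h with 10 ng/ml doxycycline to express N-terminal eGFP-delta133p53alpha, then dosed 24 h at 37C without doxycycline; fixed, Hoechst-stained, GFP intensity by laser scanning cytometry, normalized to DMSO (0%) and 57.5 uM 5-azacytidine (100%).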

[2] = molecular target: Cellular tumor antigen p53 (Homo sapiens) (UniProt P04637); test: Primary qHTS for small molecule compounds that upregulate eGFP-tagged delta133p53alpha (in C-terminal) cells. (AID 2060324); further: potency means the concentration at half of the fitted maximal effect
Outline: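 NCI-H358 cells pre-induced 24 h with 100 ng/ml doxycycline to express delta133p53alpha-eGFP, then dosed in doxycycline-free medium for 24 h at 37C. Fixed, Hoechst-stained; GFP intensity by laser scanning cytometry, normalized to DMSO wells.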

[3] = molecular target: Aldehyde dehydrogenase, mitochondrial (Homo sapiens) (UniProt P05091); test: qHTS for Inhibitors of the Aldehyde Dehydrogenase Family (ALDH2) Validation screens (AID 2061302; active means well fitted inhibition curve with a large enough effect; title and protocol of this record describe different tests;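 further: plate controls were DMSO vehicle for no effect and maximal DPI positive control response for full effect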)
[4] = molecular target: Retinaldehyde dehydrogenase 3 (Homo sapiens) (UniProt P47895); test: qHTS for Inhibitors of the Aldehyde Dehydrogenase Family (ALDH1A3) Validation screen (AID 2061312); further: on the % scale 0 is the no-effect control and ±100 the full control effect; nearly all actives have a fitted effect of over 45% in size

CCCCC[C@H](CC(=O)NO)C(=O)N[C@H](C(=O)N1CCC[C@H]1CO)C(C)C
inactive: activation [1] -6.85% | Potency [2] | Potency [3] | Potency [4]

CCN(CC)CCOCCOC(=O)C1(c2ccccc2)CCCC1
inactive: activation [1] -17.5% and -6.79% | Potency [2] | Potency [3] | Potency [4]

COc1ccc2c(c1)c(CC(=O)O)c(C)n2C(=O)c1ccccc1
inactive: activation [1] -16.8% | Potency [2] | Potency [3] | Potency [4]

NOCC(=O)O
inactive: activation [1] -16.6% | Potency [2] | Potency [3] | Potency [4]

O=C(O)C1=CCCNC1
inactive: activation [1] -16.6% | Potency [2] | Potency [3] | Potency [4]

COc1cc(N)c(Cl)cc1C(=O)OCCN1CCCCC1
inactive: activation [1] -2.92% | Potency [2] | Potency [3] | Potency [4]

CC(C)NCC(O)COc1ccc(COCCOC(C)C)cc1 (stereo not given)
inactive: activation [1] -8.37% and -9.29% and -8.52% | Potency [2] | Potency [3] | Potency [4]

CC(C)[N+](C)(CCOC(=O)C1c2ccccc2Oc2ccccc21)C(C)C
inactive: activation [1] 18.6% and -22.6% | Potency [2] | Potency [3] | Potency [4]

CC(=O)N[C@@H](CS)C(=O)O
inactive: activation [1] 11.9% and -21.2% | Potency [2] | Potency [3] | Potency [4]

COc1ccc(/C=C2\COc3ccc(C)cc3C2=O)cc1O
active: Potency [2] 13.5 µM
inactive: activation [1] -71.5% | Potency [3] | Potency [4]

CCNC(=O)N1CCN(CCCC(c2ccc(F)cc2)c2ccc(F)cc2)CC1
inactive: activation [1] -22% and -43.5% | Potency [2] | Potency [3] | Potency [4]

O=C(CCCN1CCC(O)(c2ccc(Cl)cc2)CC1)c1ccc(F)cc1
inactive: activation [1] 37.6% and -8.4% | Potency [2] | Potency [3] | Potency [4]

Fc1ccc(C(OCCCc2cnc[nH]2)c2ccc(F)cc2)cc1
inactive: activation [1] -45.7% | Potency [2] | Potency [3] | Potency [4]

O=C(O)CCC(=O)N1CCCC1C(=O)O (stereo not given)
inactive: activation [1] 8.81% | Potency [2] | Potency [3] | Potency [4]

[Li+]
inactive: activation [1] -7.03% | Potency [2] | Potency [3] | Potency [4]

CC(=O)C(C)=O
inactive: activation [1] -5.18% | Potency [2] | Potency [3] | Potency [4]

NC(N)=NC(N)=Nc1ccccc1
inactive: activation [1] -1.81% | Potency [2] | Potency [3] | Potency [4]

CC[N+](CC)(CC)CC(=O)Nc1c(C)cccc1C
inactive: activation [1] -4.9% | Potency [2] | Potency [3] | Potency [4]

Nc1cc(=O)[nH]c(N)n1
inactive: activation [1] -34.3% and -22.6% | Potency [2] | Potency [3] | Potency [4]

CCCCCCCCCCCCCCC[C@H](O)[C@H](N)CO
inactive: activation [1] 14.1% | Potency [2] | Potency [3] | Potency [4]

CCCNC(C)C(=O)Nc1ccccc1C (stereo not given)
inactive: activation [1] -9.21% and 30.8% | Potency [2] | Potency [3] | Potency [4]

CSc1nc(N)c2ncn([C@@H]3O[C@H](COP(=O)(O)OP(=O)(O)O)C(O)[C@H]3O)c2n1 (stereo not given in full)
inactive: activation [1] -2.39% | Potency [2] | Potency [3] | Potency [4]

CCc1ccc2c(-c3cccc(Cl)c3)nc(=O)n(CC)c2n1
inactive: activation [1] -40.5% | Potency [2] | Potency [3] | Potency [4]

NC1(C(=O)O)CCCCC1
inactive: activation [1] 13.9% | Potency [2] | Potency [3] | Potency [4]

CCCCCCCCc1ccc(-c2ccc(C(=O)O)cc2)cc1
inactive: activation [1] -87.3% | Potency [2] | Potency [3] | Potency [4]

O=C1C2C=CC=CC2=NC(=S)N1CCN1CCC(=C(c2ccc(F)cc2)c2ccc(F)cc2)CC1 (stereo not given)
inactive: activation [1] -39.4% | Potency [2] | Potency [3] | Potency [4]

Nc1ccc(-c2nc3ccc(-c4nc5ccc(N)cc5[nH]4)cc3[nH]2)cc1
inactive: activation [1] -9.36% | Potency [2] | Potency [3] | Potency [4]

CCCC1O[C@@H]2C[C@H]3[C@@H]4CCC5=CC(=O)C=C[C@]5(C)[C@H]4[C@@H](O)C[C@]3(C)[C@]2(C(=O)CO)O1 (stereo not given in full)
inactive: activation [1] -22.8% | Potency [2] | Potency [3] | Potency [4]

CN(C)CC[C@@H](c1ccc(Cl)cc1)c1ccccn1
inactive: activation [1] -9.6% and -8.57% | Potency [2] | Potency [3] | Potency [4]

COc1cccc(OC)c1OCCNCC1COc2ccccc2O1 (stereo not given)
inactive: activation [1] 7.71% | Potency [2] | Potency [3] | Potency [4]

NC(N)=NCc1cccc(I)c1
inactive: activation [1] -18.3% | Potency [2] | Potency [3] | Potency [4]

Cc1nc2ccccn2c(=O)c1CCN1CCC(C(=O)c2ccc(F)cc2)CC1
inactive: activation [1] 0.565% and -12% | Potency [2] | Potency [3] | Potency [4]

CN[C@H](CC(=O)O)C(=O)O
inactive: activation [1] -12.8% | Potency [2] | Potency [3] | Potency [4]

CC(C)C[C@H](NC(=O)C1OC1C(=O)O)C(=O)NCCCCN=C(N)N (stereo not given in full)
inactive: activation [1] -1.96% | Potency [2] | Potency [3] | Potency [4]

N#Cc1cc2nc(O)c(O)nc2cc1[N+](=O)[O-]
inactive: activation [1] -30.1% | Potency [2] | Potency [3] | Potency [4]

CC(C)(C)[C@]1(O)CCN2C[C@H]3c4ccccc4CCc4cccc(c43)[C@@H]2C1
inactive: activation [1] -52.3% and -59.2% | Potency [2] | Potency [3] | Potency [4]

NCC(O)(CS(=O)(=O)O)c1ccc(Cl)cc1 (stereo not given)
inactive: activation [1] -28.8% | Potency [2] | Potency [3] | Potency [4]

CC(C)(C=O)Cc1cc(C(C)(C)C)c(O)c(C(C)(C)C)c1
inactive: activation [1] -15.2% | Potency [2] | Potency [3] | Potency [4]

Cc1cccc(C)c1NC(=O)C(C)N (stereo not given)
inactive: activation [1] 10.9% and -14% | Potency [2] | Potency [3] | Potency [4]

CC(=O)O[C@H]1CC2(C)[C@@H](C[C@@H](O)[C@H]3[C@@]4(C)CC[C@@H](O)[C@@H](C)[C@@H]4CC[C@@]32C)C1=C(CCC=C(C)C)C(=O)O (stereo not given in full)
inactive: activation [1] -11.4% | Potency [2] | Potency [3] | Potency [4]

c1ccc(-c2ccccn2)nc1
inactive: activation [1] -21.2% | Potency [2] | Potency [3] | Potency [4]

CC(C)Cn1c(=O)n(C)c(=O)c2[nH]cnc21
inactive: activation [1] -30.3% | Potency [2] | Potency [3] | Potency [4]

COCCCC/C(=N\OCCN)c1ccc(C(F)(F)F)cc1
inactive: activation [1] -6.69% and 3.07% | Potency [2] | Potency [3] | Potency [4]

COc1ccccc1N1CCN(CCCNc2c(C)c(=O)n(C)c(=O)n2C)CC1
inactive: activation [1] -0.789% | Potency [2] | Potency [3] | Potency [4]

CC(C)NNC(=O)c1ccncc1
inactive: activation [1] 1.67% and -19% | Potency [2] | Potency [3] | Potency [4]

CC1=NS(=O)(=O)c2cc(Cl)ccc2N1
inactive: activation [1] 19.8% and -34.3% | Potency [2] | Potency [3] | Potency [4]

O=[N+]([O-])c1cccc2cn[nH]c12
inactive: activation [1] -32.7% | Potency [2] | Potency [3] | Potency [4]

Cn1cc(C2=C(c3ccc(Cl)cc3Cl)C(=O)NC2=O)c2ccccc21
inactive: Potency [3] | Potency [4]
active: Potency [1] 10.7 µM | Potency [2] 2.39 µM

O=C(O)c1cc2cc(Cc3cccnc3)ccc2o1
inactive: activation [1] 19.6% | Potency [2] | Potency [3] | Potency [4]

NC(N)=NC(=O)c1nc(Cl)c(N2CCCCCC2)nc1N
inactive: activation [1] -39.1% | Potency [2] | Potency [3] | Potency [4]

CNCCCN1c2ccccc2CCc2ccccc21
inactive: activation [1] 14.2% and -26.6% | Potency [2] | Potency [3] | Potency [4]

O=c1n(CCCN2CCN(c3cccc(Cl)c3)CC2)nc2ccccn12
inactive: activation [1] -7.53% and 33.4% and -0.284% | Potency [2] | Potency [3] | Potency [4]

N[C@@H](CC(=O)O)C(=O)O
inactive: activation [1] -3.52% | Potency [2] | Potency [3] | Potency [4]

OC(CN1CCC(Cc2ccc(F)cc2)CC1)c1ccc(Cl)cc1 (stereo not given)
inactive: activation [1] 5.08% and 40.7% | Potency [2] | Potency [3] | Potency [4]

C#C[C@]1(O)CC[C@H]2[C@@H]3CCC4=Cc5oncc5CC4(C)[C@H]3CCC21C (stereo not given in full)
inactive: activation [1] -35.6% | Potency [2] | Potency [3] | Potency [4]

CC(C)(C)NCC(O)COc1cccc2[nH]c(=O)[nH]c12 (stereo not given)
inactive: activation [1] -2.8% | Potency [2] | Potency [3] | Potency [4]

C[C@]12CCC(=O)C=C1CC[C@@H]1[C@@H]2C(=O)C[C@@]2(C)[C@H]1CC[C@]2(O)C(=O)CO
inactive: activation [1] 0.837% and -9.81% | Potency [2] | Potency [3] | Potency [4]

CN(C)CC/C=C1\c2ccccc2COc2ccccc21
inactive: activation [1] -10.9% and -21.6% | Potency [2] | Potency [3] | Potency [4]

CNc1ncnc2c1ncn2[C@@H]1O[C@H](CO)[C@@H](O)[C@H]1O
inactive: activation [1] 5.48% | Potency [2] | Potency [3] | Potency [4]

CCN1CCC[C@H]1CNC(=O)c1c(O)c(Cl)cc(Cl)c1OC
inactive: activation [1] -10% and -6.2% | Potency [2] | Potency [3] | Potency [4]

CN1CCCC1CCOC(C)(c1ccccc1)c1ccc(Cl)cc1 (stereo not given)
inactive: activation [1] -26.8% | Potency [2] | Potency [3] | Potency [4]

COc1cc(CC(=O)O)ccc1O
inactive: activation [1] -3.12% | Potency [2] | Potency [3] | Potency [4]

O=C(O)c1ccccc1Nc1ccccc1
inactive: activation [1] -8.85% | Potency [2] | Potency [3] | Potency [4]

Cc1nc(N=Nc2ccc(C(=O)O)cc2)c(COP(=O)(O)O)c(C=O)c1O
inactive: activation [1] -2.63% | Potency [2] | Potency [3] | Potency [4]

CN1CCN2c3ccccc3Cc3ccccc3C2C1 (stereo not given)
inactive: activation [1] -35.4% | Potency [2] | Potency [3] | Potency [4]
